In PubChem BioAssay (NCATS):
Values joined by “and” are separate entries in the source; they are usually repeats but may differ in a detail not shown here. Equal values may be shown once. Results filed as inconclusive are left out. Some compounds were tested as several samples or in several runs, with calls that do not always agree. Active and inactive are the calls of the source. Calls come from the whole dose curve; as a rule, active = well fitted curve in the direction sought with a large enough effect; inconclusive = small, poorly fitted or top-dose-only effect, or another doubt; inactive = no such curve, though single readings can be large; an effect the other way counts as inactive or inconclusive.

Legend:
HEK293 = test: Cytotoxic Profiling of Annotated Libraries Using Quantitative High-Throughput Screening (AID 1296008); settings: Five cell lines viability, CellTiter-Glo ATP luminescence, 48-72 h; max response: stronger effect = lower value; note: nearly all actives have a fitted effect of over 60% in size
Method in brief: (§1)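 Cytotoxicity was measured as CellTiter-Glo ATP luminescence, read after 10 min at room temperature. Compound treatment of the cells lasted 48 or 72 hr at 37 degrees Celsius in a qHTS format.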

HaCat [1] = test: as above; settings: Five cell lines viability, CellTiter-Glo ATP luminescence, 48-72 h; max response: stronger effect = lower value
Method in brief: as §1

KB-3-1 = test: as above; settings: Five cell lines viability, CellTiter-Glo ATP luminescence, 48-72 h; max response: stronger effect = lower value
Method in brief: as §1

NIH3T3 [2] = test: as above; settings: Five cell lines viability, CellTiter-Glo ATP luminescence, 48-72 h; max response: stronger effect = lower value
Method in brief: as §1

HACAT [3] = test: qHTS assay to identify novel small-molecules to repurpose for Merkel cell carcinoma treatment (AID 1296009); settings: MCC and control cell lines, CellTiter-Glo viability, 72 h; at 44.8 µM (top of the series) unless noted; note: nearly all actives have a fitted effect of over 60% in size
Method in brief: (§2)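 Cell viability, measured as CellTiter-Glo luminescence, was normalized between DMSO and no-cell wells. The cells had been exposed to 8- or 11-point compound dilutions for 72 hr at 37 degree celsius.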

MCC-13 = test: as above; settings: MCC and control cell lines, CellTiter-Glo viability, 72 h; series mostly up to 46 µM
Method in brief: as §2

MCC-26 = test: as above; settings: MCC and control cell lines, CellTiter-Glo viability, 72 h; series mostly up to 46 µM
Method in brief: as §2

MKL-1 = test: as above; settings: MCC and control cell lines, CellTiter-Glo viability, 72 h; series mostly up to 46 µM
Method in brief: as §2

MKL-2 = test: as above; settings: MCC and control cell lines, CellTiter-Glo viability, 72 h; series mostly up to 46 µM
Method in brief: as §2

UISO = test: as above; settings: MCC and control cell lines, CellTiter-Glo viability, 72 h; series mostly up to 46 µM
Method in brief: as §2

WaGa = test: as above; settings: MCC and control cell lines, CellTiter-Glo viability, 72 h; series mostly up to 46 µM
Method in brief: as §2

C33A = test: Primary qHTS to identify gynecologic anti-cancer compounds using libraries of approved drugs and bioactive compounds (AID 1345084); settings: Gynecologic cancer cell panel viability, ATPlite luminescence, 48 h; series mostly up to 57.5 µM; note: nearly all actives have a fitted effect of over 55% in size
Method in brief: (§3)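 Five-concentration response, 48 h; readout is ATP-driven luciferase luminescence.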

CAOV3 = test: as above; settings: Gynecologic cancer cell panel viability, ATPlite luminescence, 48 h; series mostly up to 57.5 µM
Method in brief: as §3

CASKI = test: as above; settings: Gynecologic cancer cell panel viability, ATPlite luminescence, 48 h; series mostly up to 57.5 µM
Method in brief: as §3

Es-2 = test: as above; settings: Gynecologic cancer cell panel viability, ATPlite luminescence, 48 h; series mostly up to 57.5 µM
Method in brief: as §3

HeLa = test: as above; settings: Gynecologic cancer cell panel viability, ATPlite luminescence, 48 h; series mostly up to 57.5 µM
Method in brief: as §3

Hek293T [4] = test: as above; settings: Gynecologic cancer cell panel viability, ATPlite luminescence, 48 h, control line for the selectivity index; series mostly up to 57.5 µM
Method in brief: as §3

JEG-3 = test: as above; settings: Gynecologic cancer cell panel viability, ATPlite luminescence, 48 h; series mostly up to 57.5 µM
Method in brief: as §3

NIH3T3 [5] = test: qHTS assay to identify novel small-molecules to repurpose for Merkel cell carcinoma treatment (AID 1296009); settings: MCC and control cell lines, CellTiter-Glo viability, 72 h; at 44.8 µM (top of the series) unless noted; note: nearly all actives have a fitted effect of over 60% in size
Method in brief: as §2

HEK293T [6] = test: as above; settings: MCC and control cell lines, CellTiter-Glo viability, 72 h; at 44.8 µM (top of the series)
Method in brief: as §2
% is set by controls: 0 for no effect and ±100 for the full control effect; potency is the fitted concentration of half-maximal effect.

O=c1n(CCCN2CCN(c3cccc(Cl)c3)CC2)nc2ccccn12
inactive: max response (HEK293) 2.07% and 1.71% | max response (HaCat [1]) -8.88% | outcome (HaCat [1]) | max response (KB-3-1) -0.946% and 1.57% | max response (NIH3T3 [2]) 3.22% and 3% | outcome (HACAT [3]) | Potency (MCC-13) | Potency (MCC-26) | Potency (MKL-1) | Potency (MKL-2) | Potency (UISO) | Potency (WaGa) | Potency (C33A) | Potency (CAOV3) | Potency (CASKI) | Potency (Es-2) | Potency (HeLa) | Potency (Hek293T [4]) | Potency (JEG-3)

CNC[C@H](O)c1cccc(O)c1
inactive: max response (HEK293) 1.65% and -9.71% | max response (HaCat [1]) -21.3% | outcome (HaCat [1]) | max response (KB-3-1) 3.69% | outcome (KB-3-1) | max response (NIH3T3 [2]) 3.51% | outcome (NIH3T3 [2]) | outcome (HACAT [3]) | Potency (MCC-13) | Potency (MCC-26) | Potency (MKL-1) | Potency (MKL-2) | outcome (NIH3T3 [5]) | Potency (UISO) | Potency (WaGa) | Potency (C33A) | Potency (CAOV3) | Potency (CASKI) | Potency (Es-2) | Potency (HeLa) | Potency (Hek293T [4]) | Potency (JEG-3)

CC(C[N+](C)(C)C)OC(N)=O (stereo unspecified)
inactive: max response (HEK293) 3.57% | outcome (HEK293) | outcome (HaCat [1]) | max response (KB-3-1) 3.39% and 7.21% | outcome (NIH3T3 [2]) | outcome (HACAT [3]) | outcome (HEK293T [6]) | Potency (MCC-13) | Potency (MKL-1) | Potency (MKL-2) | outcome (NIH3T3 [5]) | Potency (UISO) | Potency (WaGa) | Potency (C33A) | Potency (CAOV3) | Potency (CASKI) | Potency (Es-2) | Potency (HeLa) | Potency (Hek293T [4]) | Potency (JEG-3)

CCC(C)n1ncn(-c2ccc(N3CCN(c4ccc(OC[C@H]5CO[C@](Cn6cncn6)(c6ccc(Cl)cc6Cl)O5)cc4)CC3)cc2)c1=O (stereo partly specified)
active: Potency (HEK293) 2.82 µM
inactive: max response (HaCat [1]) 1.24% | outcome (HaCat [1]) | max response (KB-3-1) -3.28% and -9.44% and -24.5% | max response (NIH3T3 [2]) -7.51% | outcome (HACAT [3]) | Potency (MCC-13) | Potency (MCC-26) | Potency (MKL-1) | Potency (MKL-2) | Potency (UISO) | Potency (WaGa) | Potency (C33A) | Potency (CAOV3) | Potency (CASKI) | Potency (Es-2) | Potency (HeLa) | Potency (Hek293T [4]) | Potency (JEG-3)

CCCC(CCC)C(=O)O
inactive: max response (HEK293) -7.93% and 2.58% | max response (HaCat [1]) 2.57% | outcome (HaCat [1]) | max response (KB-3-1) 5.52% and 6.84% | max response (NIH3T3 [2]) 0.659% | outcome (HACAT [3]) | Potency (MCC-13) | Potency (MKL-1) | Potency (MKL-2) | Potency (UISO) | Potency (WaGa) | Potency (C33A) | Potency (CAOV3) | Potency (CASKI) | Potency (Es-2) | Potency (HeLa) | Potency (Hek293T [4]) | Potency (JEG-3)

CNCc1ccc(-c2[nH]c3cc(F)cc4c3c2CCNC4=O)cc1
active: Potency (HEK293) 11.6 µM
inactive: max response (HaCat [1]) 4.8% | outcome (HaCat [1]) | max response (KB-3-1) 9.78% | max response (NIH3T3 [2]) -1.23% and -23.6% | outcome (HACAT [3]) | Potency (MCC-13) | Potency (MCC-26) | Potency (MKL-1) | Potency (WaGa) | Potency (C33A) | Potency (CASKI) | Potency (Es-2) | Potency (HeLa) | Potency (Hek293T [4]) | Potency (JEG-3)

CCN(c1ccccc1)c1cc(NC)[n+](C)c(C)n1
inactive: max response (HEK293) 1.35% | outcome (HaCat [1]) | max response (KB-3-1) 7.88% | max response (NIH3T3 [2]) -7.55% | outcome (HACAT [3]) | Potency (MCC-13) | Potency (MCC-26) | Potency (MKL-1) | Potency (MKL-2) | Potency (UISO) | Potency (WaGa)

COc1ccc([C@@H]2CC(=O)c3c(O)cc(O[C@@H]4O[C@H](CO[C@@H]5O[C@@H](C)[C@H](O)[C@@H](O)[C@@H]5O)[C@@H](O)[C@H](O)[C@@H]4O)cc3O2)cc1O
inactive: outcome (HEK293) | max response (HaCat [1]) -2.14% and 4.84% | max response (KB-3-1) 2.27% | outcome (KB-3-1) | max response (NIH3T3 [2]) 2.09% | outcome (NIH3T3 [2]) | outcome (HEK293T [6]) | Potency (MCC-13) | Potency (MCC-26) | Potency (MKL-1) | Potency (MKL-2) | outcome (NIH3T3 [5]) | Potency (UISO) | Potency (WaGa)

NCCc1ccc(O)c(O)c1
inactive and 5.31 µM (active): Potency (MCC-13)
active: Potency (WaGa) 11.9 µM
18.7 µM (active) and inactive: Potency (MKL-2)
inactive: max response (HEK293) -42.9% | max response (HaCat [1]) 2.7% | outcome (HaCat [1]) | max response (KB-3-1) -3.12% and 0.713% | max response (NIH3T3 [2]) 2.44% and -9.95% | outcome (HACAT [3]) | Potency (MCC-26) | Potency (C33A) | Potency (CAOV3) | Potency (CASKI) | Potency (Es-2) | Potency (HeLa) | Potency (Hek293T [4]) | Potency (JEG-3)
inactive and 23.7 µM (active): Potency (MKL-1)
inactive and 18.8 µM (active): Potency (UISO)

O=c1[nH]c(-c2ccc(C(F)(F)F)cc2)nc2c1CSCC2
inactive: max response (HEK293) 1.09% | max response (HaCat [1]) -17.6% and -9.05% | max response (KB-3-1) 9.93% | outcome (KB-3-1) | max response (NIH3T3 [2]) -7.54% | Potency (MCC-13) | Potency (MCC-26) | Potency (MKL-1) | Potency (MKL-2) | Potency (WaGa)
active: Potency (Es-2) 28.2 µM

CCn1c(-c2nonc2N)nc2c(C#CC(C)(C)O)ncc(OC[C@H]3CCCNC3)c21
inactive: outcome (HaCat [1]) | outcome (NIH3T3 [2]) | outcome (HACAT [3]) | Potency (MCC-13) | Potency (MKL-1) | Potency (MKL-2) | outcome (NIH3T3 [5]) | Potency (UISO) | Potency (WaGa)
active: Potency (HEK293) 0.0469 µM | Potency (KB-3-1) 9.35 µM

Cc1csc(NC(=O)c2sc3nc4c(c(C(F)(F)F)c3c2N)CCC4)n1
active: Potency (CAOV3) 1.12 µM | Potency (Es-2) 2.51 µM | Potency (HeLa) 2.82 µM | Potency (Hek293T [4]) 3.55 µM
inactive: max response (HEK293) -22.1% | max response (HaCat [1]) -0.44% | outcome (HaCat [1]) | max response (KB-3-1) 1.14% and -9.3% | max response (NIH3T3 [2]) -3.35% and -3.51% | outcome (HACAT [3]) | Potency (MCC-13) | Potency (MCC-26) | Potency (MKL-1) | Potency (MKL-2) | Potency (UISO) | Potency (WaGa)
